Most compounds without a hit are left out; they make up all but 4% or so of the library.
SKOV3 invasion: ovarian cancer metastasis inhibition, 3D TME model; SKOV3ip1-GFP adhesion/invasion on 3D omental model, fluorescence; Potency, µM (series often up to 45.8 µM), without a hit: at the top dose activity change, negative = inhibition, most hits filed as inhibitors; 46,000 compounds, 0.1% hits; AID 1963576;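 further: potency means the concentration at half of the fitted maximal effect; plate controls were DMSO wells for no effect and tomatine positive control wells for full effect; nearly all actives have a fitted effect of over 65% in size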
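Adhesion/invasion was scored as fixed GFP-labeled SKOV3ip1 cell counts (488/509 nm), normalized to DMSO and tomatine controls. Cancer cells in serum-free medium, with four compound doses (0.36-46 umol/L), sat 2 hr at RT then 16 hr at 37 C on a 48 hr fibroblast/mesothelial/ECM culture.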
NTMT1 inhibitor: NTMT1 methyltransferase inhibition; 59,000 compounds, 2.5% hits; NTMT1 MTase-Glo SAH luminescence, purified enzyme; Potency, µM (highest dose often 114 µM), for the others: at the highest dose activity change, negative = inhibition, usual class: inhibitors; AID 1645870;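 further: potency means the concentration at half of the fitted maximal effect; plate controls were DMSO vehicle for no effect and no enzyme for full effect; nearly all actives have a fitted effect of over 65% in size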
GPR32 ag: GPR32 (DRV1) agonism, beta-arrestin recruitment. CHO-K1 GPR32 beta-arrestin PathHunter luminescence, 90 min; zero percent set by DMSO-only wells. activation, % at 76.9 µM. 48,000 compounds, 2.5% hits. AID 1346428;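 active means activation of at least 60% and not above a set upper limit, about 1 call in 100 departs from these limits; inconclusive means activation of 40% to 60%, or above that upper limit; inactive means activation under 40%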; further: 0% is about no effect
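Readings come from a cell-based beta-arrestin complementation format: CHO-K1 GPR32 stable cells (2,500/well) treated 90 min with compounds, then beta-Gal substrate added for 1 h before chemiluminescence imaging.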
p53null 39C kill: selectivity test: cytotoxicity in p53 null cells, nonpermissive temperature. H1299 p53-null (neo) cells, 39C, ATPlite viability, 24 h. Potency, µM (doses to about 46.1 µM), inactives show at the top dose activity, negative = cell killing, hits mostly cytotoxic. 55,000 compounds, 0.97% hits;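 further: potency means the concentration at half of the fitted maximal effect; 0% = DMSO only and -100% = full killing by 100 µM tamoxifen; nearly all actives have a fitted effect of over 50% in size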
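Cells seeded at 600/well, 37C overnight. Compound added (up to 46 uM), plates shifted to 39C for 24 hr. ATPlite added, luminescence read after 20 min at room temperature.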
p53null 32C tox: p53 null cell cytotoxicity, permissive temperature; H1299-neo p53 null cells, ATP luminescence, 24 h, 32C; Potency, µM (series often up to 46.1 µM), for inactives: top-dose activity change, negative = cytotoxicity, actives largely listed as cytotoxic; 55,000 compounds, 0.62% hits; AID 903;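 further: potency means the concentration at half of the fitted maximal effect; 0% = DMSO only and -100% = full killing by 100 µM tamoxifen; nearly all actives have a fitted effect of over 55% in size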
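H1299-neo, 600 cells/well; overnight 37C; cpd up to 46 uM, 24 h at 32C; ATPlite luminescence after 20 min RT; normalized to DMSO (0%) and tamoxifen 100 uM (100% kill); Hill-fit AC50.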
GALC G270D act: enhancers of human galactocerebrosidase G270D mutant activity in cells. 45,000 compounds, 0.1% hits. Potency, µM (series often up to 57.5 µM), actives largely listed as activators. P54803. AID 1159614. 145M-Twi-hGALC-G270D cells (Twitcher mouse brain line with human GALC G270D), HMU-beta-Gal fluorescence, 48 h; further: potency means the concentration at half of the fitted maximal effect; 0% is about no effect; nearly all actives have a fitted effect of over 65% in size
Target sequence (P54803 whole entry G286D): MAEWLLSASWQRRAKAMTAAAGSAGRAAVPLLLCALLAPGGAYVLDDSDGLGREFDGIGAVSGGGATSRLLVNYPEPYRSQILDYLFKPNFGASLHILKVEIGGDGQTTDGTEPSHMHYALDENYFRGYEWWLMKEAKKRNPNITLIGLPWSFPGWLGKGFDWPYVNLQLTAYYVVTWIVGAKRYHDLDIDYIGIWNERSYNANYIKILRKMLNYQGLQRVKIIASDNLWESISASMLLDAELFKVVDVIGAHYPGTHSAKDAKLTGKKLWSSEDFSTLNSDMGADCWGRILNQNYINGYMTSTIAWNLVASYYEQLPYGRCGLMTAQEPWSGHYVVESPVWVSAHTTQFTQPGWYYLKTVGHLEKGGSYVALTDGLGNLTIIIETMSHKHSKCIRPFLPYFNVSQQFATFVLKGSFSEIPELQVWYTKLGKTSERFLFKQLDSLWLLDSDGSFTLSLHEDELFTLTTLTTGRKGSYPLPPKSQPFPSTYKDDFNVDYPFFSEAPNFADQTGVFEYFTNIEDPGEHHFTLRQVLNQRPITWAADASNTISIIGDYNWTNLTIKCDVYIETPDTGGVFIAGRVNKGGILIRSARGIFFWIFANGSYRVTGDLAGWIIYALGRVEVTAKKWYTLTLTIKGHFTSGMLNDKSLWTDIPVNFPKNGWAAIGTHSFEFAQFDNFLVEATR
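Fluorescence readout: HMU-β-gal cleavage by mutant GALC (0.1 mM final, citrate/phosphate pH 5.2 with 1 mg/mL taurocholate), stopped with carbonate/bicarbonate plus Triton X-100. Cells: murine Twitcher 145M-Twi expressing human G270D GALC; qHTS for activators.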
Starred values were filed as active, the others as inactive; [ ] = remark or other dose. Unless noted, the call rests on the fitted dose curve; in most records, active means well fitted curve in the direction sought with a large enough effect; inconclusive means small, poorly fitted or top-dose-only effect, or another doubt; inactive means no such curve, though single readings can be large; an effect the other way counts as inactive or inconclusive.

Screening Cc1c(-c2cccc(NC(=O)c3ccc(F)c(F)c3)c2)nc2ncccn12 returned SKOV3 invasion -4%, NTMT1 inhibitor -1%, GPR32 ag 64*, p53null 39C kill 2%, p53null 32C tox -9% and GALC G270D act inactive.
`COc1ccc(C2CC(=O)N3CN(C4CCCCC4)CSC3=C2C#N)cc1` (stereo unspecified) gave SKOV3 invasion -5%, NTMT1 inhibitor 13µM*, GPR32 ag 48, p53null 39C kill 2%, p53null 32C tox 5% and GALC G270D act inactive.
O=C(Nc1nc(-c2ccccc2)cs1)c1ccncc1NS(=O)(=O)c1cccc2cccnc12 was read as NTMT1 inhibitor 50µM*.
Screening Cc1ccc(Nc2c(-c3ccc(O)cc3)nc3cccc(C)n23)cc1 returned SKOV3 invasion -27%, NTMT1 inhibitor inconclusive, GPR32 ag 117*, p53null 39C kill inconclusive, p53null 32C tox 10% and GALC G270D act inactive.
For CCc1c(C)c2ccc3c(c2oc1=O)CN(Cc1ccccc1)CO3 the results were SKOV3 invasion 9%, NTMT1 inhibitor -7%, GPR32 ag 48, p53null 39C kill 9%, p53null 32C tox -4% and GALC G270D act 25µM*.
CN(C)/C(N)=N/C(=N)N was read as NTMT1 inhibitor 48%[57.5 µM].
Screening COc1ccc(/C=C/C(=O)O[C@@H]2[C@@H](O)[C@H](C)O[C@@H](OC3C4C=COC(O[C@@H]5O[C@H](CO)[C@@H](O)[C@H](O)[C@H]5O)C4C4(CO)OC34)[C@@H]2O)cc1OC (stereo partly specified) returned NTMT1 inhibitor 14%[12.6 µM].
COc1cc(/C=C2\S/C(=N/S(=O)(=O)c3ccc(C)cc3)NC2=O)c([N+](=O)[O-])cc1OC was read as p53null 39C kill 3% and p53null 32C tox -21%.
`CCCCS(=O)(=O)c1oc(-c2ccc(F)cc2)nc1S(=O)(=O)c1ccc(C)cc1` gave SKOV3 invasion -8%, NTMT1 inhibitor inconclusive, GPR32 ag 13, p53null 39C kill inconclusive, p53null 32C tox 16µM* and GALC G270D act inactive.
COC(=O)c1cc(Nc2nc3ccccc3nc2NS(=O)(=O)c2ccc(C)cc2)ccc1Cl was read as SKOV3 invasion inactive, NTMT1 inhibitor 2%, GPR32 ag 99*, p53null 39C kill -6%, p53null 32C tox -18% and GALC G270D act inactive.
For CC(=O)Nc1sc2c(c1-c1ccccc1F)CCNC2 the results were NTMT1 inhibitor 1%.
Screening CCc1ccc(-c2cn3nc(CC)sc3n2)cc1 returned SKOV3 invasion -22%, NTMT1 inhibitor -10%, GPR32 ag -9, p53null 39C kill 10µM*, p53null 32C tox 13µM* and GALC G270D act inactive.
Screening O=S(=O)(c1ccccc1)n1nc(-c2ccccc2)nc1NCc1ccc(Cl)cc1 returned SKOV3 invasion inactive, NTMT1 inhibitor 3%, GPR32 ag -4, p53null 39C kill -11%, p53null 32C tox 9% and GALC G270D act inactive.
Cc1ccc(-n2ncc3c(NCCCc4ccccc4)ncnc32)cc1 was read as SKOV3 invasion 1%, NTMT1 inhibitor inconclusive, GPR32 ag 12, p53null 39C kill 11%, p53null 32C tox -3% and GALC G270D act inactive.
`O=C(CS(=O)(=O)c1cccc2nsnc12)N1CCN(c2ccccc2F)CC1` gave SKOV3 invasion 10%, NTMT1 inhibitor 2%, GPR32 ag -15, p53null 39C kill 5%, p53null 32C tox -11% and GALC G270D act inactive.
